# According to PubChem BioAssay (NCATS):
# Records with an inconclusive call do not appear. Active and inactive are the calls of the source. The call rests on the fitted dose curve; in most records, active means well fitted cell-killing curve with a large enough effect; inconclusive means small, poorly fitted or top-dose-only effect, or effect the other way; inactive means no such curve, though single readings can be large or run the other way. Starred links: 1 amine or outer side, 2 acyl side, 3 side chain; linkers in the order of their positions; H or OH if unused. Positions of bridges follow the written chain, without caps; N, C: chain ends. Non-standard residues stand in square brackets, D forms with d. Residues, ends and D or L forms follow the SMILES beside them. Chains are numbered I, II in the order given. Actinocin(9to1) = Cc1c2oc3c(C)ccc(C(=O)[*:1])c3nc-2c(C(=O)[*:2])c(N)c1=O; NMeV = CN[CH](C(=O)O)C(C)C; Sar = CNCC(=O)O
# Assay: Quantitative High-Throughput drug screen in 47 multiple myeloma cell lines against the NCATS MIPE library collection: OPM2_DSMZ cell viability assay (AID 1919872); further: nearly all actives have a fitted effect of over 30% in size
# Conditions: OPM2 myeloma viability, CellTiter-Glo ATP luminescence, 48 h; series mostly up to 45.8 µM; viability (% of DMSO): at the top concentration
# Source text: PI: Beverly A. Mock Ph.D.
# Laboratory of Cancer Biology and Genetics,
# Center for Cancer Research, National Cancer Institute,
# National Institute of Health, Bethesda, Maryland
# Drug resistance and disease progression are common in multiple myeloma (MM) patients, underscoring the need for new therapeutic combinations. […] We hypothesized that effective combinations would reduce MYC expression and enhance p16 activity. […] These preclinical data identify potentially useful drug combinations for evaluation in drug-resistant MM and reveal potential mechanisms of combined drug sensitivity.
# Described herein is the primary MIPE qHTS used to cherrypick compounds. Validated compounds were then further tested for potential synergistic activiy.
# [1] Peat TJ, Gaikwad SM, Dubois W, Gyabaah-Kessie N, Zhang S, Gorjifard S, Phyo Z, Andres M, Hughitt VK, Simpson RM, Miller MA, Girvin AT, Taylor A, Williams D, D'Antonio N, Zhang Y, Rajagopalan A, Flietner E, Wilson K, Zhang X, Shinn P, Klumpp-Thomas C, McKnight C, Itkin Z, Chen L, Kazandijian D, Zhang J, Michalowski AM, Simmons JK, Keats J, Thomas CJ, Mock BA. Drug combinations identified by high-throughput screening promote cell cycle transition and upregulate Smad pathways in myeloma. Cancer Lett. 2023 Aug 1;568:216284. doi: 10.1016/j.canlet.2023.216284. Epub 2023 Jun 24. PMID: 37356470; PMCID: PMC10408729.
# SEQUENCE No. (e.g., 1, 2, 3, etc.); […] (e.g., Cells, Incubation, Reagent, etc.); VALUE and DESCRIPTION.
# 1; Cells; 5 uL; white, solid bottom 1536-well Greiner assay plate.
# 2; Compounds; 23 nL; Kalypsis pin tool (Wako USA) equipped with a 1536-well pin head to transfer to the assay plates.
# 3; Incubation; 48 hours; 37C incubation.
# 4; Reagent;5uL; CellTiter Glo (Promega).
# 5; Detector; 425V; Luminescence; Viewlux PerkinElmer.
# NOTES (numbers refer to Sequence numbers above)
# 1. The cell-based screening methods employed in this study were like those previously published. Briefly, the corresponding myeloma cell lines were screened in 1,536-well plates with 500 cells, 5-uL per well for inhibition of cell viability (assessed by measuring ATP levels with CellTiterGlo).
# 2. NCATS MIPE 4.0 library of approved and investigational drugs were added using the Kalypsis pin tool. Wells treated with DMSO only for 100% viability and media only wells for 0% viability were used as controls.
# 3. The assay plates were covered and incubated for 48 hours in a 37C, 5% CO2 incubator with controlled humidity.
# 4. After 48 hours, CellTilter-GloTM luminescent substrate mix (Promega) reagent was added to the assay plate and plates we incubated for 5 min at room temperature.
# 5. Signal was measured as median relative luminescence units on a ViewLux (PerkinElmer) multiplate reader.
# [1] Heske CM, Davis MI, Baumgart JT, Wilson K, Gormally MV, Chen L, Zhang X, Ceribelli M, Duveau DY, Guha R, Ferrer M, Arnaldez FI, Ji J, Tran HL, Zhang Y, Mendoza A, Helman LJ, Thomas CJ. Matrix Screen Identifies Synergistic Combination of PARP Inhibitors and Nicotinamide Phosphoribosyltransferase (NAMPT) Inhibitors in Ewing Sarcoma. Clin Cancer Res. 2017 Dec 1;23(23):7301-7311. doi: 10.1158/1078-0432.CCR-17-1121. Epub 2017 Sep 12. PMID: 28899971; PMCID: PMC6636827.
# Potency means the concentration at half of the fitted maximal effect.
SMILES,viability (% of DMSO),Potency
COC(=O)[C@H](CCCN=C(N)N)NS(=O)(=O)c1ccc(C)cc1,104% (inactive),
O=C(CN1C(=O)C2(CCCC2)NC[C@H]1c1cc(F)cc(F)c1)Nc1ccc2c(c1)C[C@@]1(C2)C(=O)Nc2ncccc21,96.8% (inactive),
CCCCCCCCc1ccc(CCC(N)(CO)CO)cc1,,16.6 µM (active)
CN1CCCN(C(=O)c2cccc(-c3ccc(C=C4C(=O)Nc5ccc(Cl)cc54)o3)c2)CC1,,23.5 µM (active)
N#CC(=C(O)c1ccc(Cl)cc1Cl)c1nc2cc(Cl)ccc2c(=O)[nH]1,105% (inactive),
CC(N[C@H]1CCCC[C@H]1NC(=O)c1ccc(Cl)cc1)c1cccc2ccccc12 (stereo not given in full),106% (inactive),
COC1=C2C[C@@H](C)C[C@H](OC)[C@@H](O)[C@@H](C)C=C(C)[C@H](OC(N)=O)[C@@H](OC)C=CC=C(C)C(=O)NC(=CC1=O)C2=O,,0.332 µM (active)
C=C1CCC2[C@](C)(CO)C(O)CC[C@]2(C)C1CC=C1C(=O)OCC1O (stereo not given in full),105% [at 92.2 µM] (inactive),
Cc1cc(-c2nnc3n2CCCCC3)c(C)n1-c1ccccc1,89.1% (inactive),
O=C(Nc1nnc(-c2ccco2)o1)c1cc(-c2ccccc2)nc2ccccc12,101% (inactive),
CC(C)(C)[N+]([O-])=Cc1ccc(S(=O)(=O)O)cc1S(=O)(=O)O,104% (inactive),
CC(=O)N[C@H]1[C@@H]([C@H](O)[C@H](O)CO)OC(C(=O)O)=C[C@@H]1N=C(N)N,125% (inactive),
CCOC(=O)[C@@H](N)Cc1ccc(-c2cc(O[C@H](c3ccc(Cl)cc3-n3ccc(C)n3)C(F)(F)F)nc(N)n2)cc1,,18.7 µM (active)
O=C(C=CC=Cc1ccc2c(c1)OCO2)N1CCCCC1,110% (inactive),
C[C@]12CCC(=O)C=C1[C@@H]1CC1[C@H]1[C@H]3[C@@H]4C[C@H]4[C@@]4(CCC(=O)O4)[C@@]3(C)CC[C@H]12 (stereo not given in full),89.5% (inactive),
COc1ccc2c(c1OC)C(=O)OC2[C@H]1c2c(cc3c(c2OC)OCO3)CCN1C (stereo not given in full),,0.0662 µM (active)
CCOC(=O)N1CCN([N+]([O-])=NOc2ccc([N+](=O)[O-])cc2C#N)CC1,,0.935 µM (active)
C=CC(=O)N1CCc2ccc(-n3c(=O)ccc4cnc5ccc(-c6cnn(C)c6)cc5c43)cc21,,2.35 µM (active)
O=C(C=Cc1ccc(CN(CCO)CCc2c[nH]c3ccccc23)cc1)NO,,0.209 µM (active)
CCOc1cc2c(c(F)c1OCC)C(=N)N(CC(=O)c1cc(N3CCOCC3)c(OC)c(C(C)(C)C)c1)C2,,18.7 µM (active)

SMILES,viability (% of DMSO),Potency
COc1ccc(S(=O)(=O)Nc2cc(-c3c(O)ccc4ccccc34)c(O)c3ccccc23)cc1,,11.8 µM (active)
C[C@H](CCC(=O)O)[C@H]1CCC2C3C[C@H](O)[C@@H]4C[C@H](O)CC[C@]4(C)C3CC[C@@]21C (stereo not given in full),112% (inactive),
"Cc1c2oc3c(C)ccc(C(=O)NC4C(=O)NC(C(C)C)C(=O)N5CCCC5C(=O)N(C)CC(=O)N(C)C(C(C)C)C(=O)OC4C)c3nc-2c(C(=O)NC2C(=O)NC(C(C)C)C(=O)N3CCCC3C(=O)N(C)CC(=O)N(C)C(C(C)C)C(=O)OC2C)c(N)c1=O (stereo not given) (I: TVP[Sar][NMeV] / II: TVP[Sar][NMeV]; ester I:1-I:C, II:1-II:C; linker I:N-II:N via Actinocin(9to1); configuration not given here)",4.82% (inactive),
C[N+](C)([O-])CCNc1ccc(NCC[N+](C)(C)[O-])c2c1C(=O)c1c(O)ccc(O)c1C2=O,118% (inactive),
Nc1nc(=O)n([C@H]2CSC(CO)O2)cc1F (stereo not given in full),103% (inactive),
CC1(C)[C@H](O[C@H]2O[C@H](C(=O)O)[C@@H](O)[C@H](O)[C@H]2O[C@@H]2O[C@H](C(=O)O)[C@@H](O)[C@H](O)[C@H]2O)CC[C@@]2(C)[C@H]1CC[C@]1(C)[C@H]2C(=O)C=C2[C@H]3C[C@@](C)(C(=O)O)CC[C@]3(C)CC[C@]21C,123% (inactive),
CS[C@H]1SC[C@@H]2C(=O)N(C)[C@H](C(C)C)C(=O)OC[C@H](NC(=O)c3cnc4ccccc4n3)C(=O)N[C@H](C)C(=O)N(C)[C@@H]1C(=O)N(C)[C@H](C(C)C)C(=O)OC[C@H](NC(=O)c1cnc3ccccc3n1)C(=O)N[C@H](C)C(=O)N2C,,0.0083 µM (active)
c1ccc2c(Oc3nc(Nc4ccc(N5CCOCC5)cc4)c4ncn(C5CCCCC5)c4n3)cccc2c1,84% (inactive),
C[C@H]1COc2c(N3CCN(C)CC3)c(F)cc3c(=O)c(C(=O)O)cn1c23,108% (inactive),
CC[C@H]1OC(=O)[C@H](C)[C@@H](O[C@H]2C[C@@](C)(OC)[C@@H](O)[C@H](C)O2)[C@H](C)[C@@H](O[C@@H]2O[C@H](C)C[C@H](N(C)C)[C@@H]2O)[C@](C)(OC)C[C@@H](C)C(=O)[C@H](C)[C@@H](O)[C@]1(C)O,95.9% (inactive),
O=C1c2cccc(O)c2C(=O)c2c(O)cc(CO)cc21,96.5% (inactive),
NC(=O)c1ncn([C@@H]2O[C@H](CO)[C@@H](O)[C@@H]2O)c1N,116% (inactive),
COC(=O)[C@@H]1[C@H]2C[C@@H]3c4[nH]c5ccccc5c4CCN3C[C@@H]2CC[C@@H]1O,97.8% (inactive),
O=C(CCCCCCC(=O)Nc1cccnc1)NO,,8.33 µM (active)
CCN(CC)CCNC(=O)c1c(C)[nH]c(C=C2C(=O)Nc3ccc(F)cc32)c1C,,6.05 µM (active)
C[C@@H]1[C@H](C)CC[C@]2(C(=O)O)CC[C@]3(C)C(=CC[C@@H]4[C@@]5(C)C[C@@H](O)[C@H](O)[C@@](C)(CO)[C@H]5CC[C@]43C)[C@@H]12,123% (inactive),
C[C@@H]1CC[C@@]2(OC1)OC1CC3C4CC=C5CC(O)CCC5(C)C4CCC3(C)C1[C@@H]2C (stereo not given in full),122% (inactive),
CCOC(=O)C1=C(C)NC(=S)NC1c1cccc(O)c1 (stereo not given),,0.105 µM (active)
C[C@]12CC[C@@H]3c4ccc(O)cc4CC[C@H]3[C@H]1CC[C@H]2O,,18.7 µM (active)
C=C(C)[C@@H]1CC[C@]2(C)CC[C@]3(C)[C@H](CC[C@@H]4[C@@]5(C)CC[C@H](O)C(C)(C)[C@H]5CC[C@]43C)[C@@H]12,89.8% (inactive),
